From PubChem
LRH-1 inv ag = suppresses constitutive activity of human LRH-1. inhibition, % at 3.6 µM. O00482. actives 0.13% (n = 360,000). HEK293T StAR-luciferase reporter, LRH-1 transfected, 24 h;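 active = inhibition above the mean inhibition of all tested compounds plus 3 SD, cut at about 73% in these data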
NCOA2 inhibitor = inhibits human steroid receptor coactivator 2. Q15596. HEK293 GAL4-SRC2 luciferase reporter, luminescence. inhibition, % at 9 µM. actives 0.17% (n = 370,000). AID 651957;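 active = inhibition above the mean inhibition of all tested compounds plus 3 SD, set per campaign, cut at about 52% in these data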
NCOA3 inh = inhibits human SRC3 coactivator; inhibition, % at 3.6 µM; actives 0.17% (n = 360,000); HEK293 GAL4-SRC3 luciferase reporter, luminescence;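 active = inhibition above a per-campaign cutoff, the mean of all compounds plus 3 SD, cut at about 60% in these data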;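 also: higher means less SRC3-driven luciferase light from the GAL4 reporter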
NCOA1 inh = inhibits human SRC1 coactivator. HEK293 GAL4-SRC1 luciferase reporter, luminescence. AID 588354. inhibition, % at 3.6 µM. Q15788. actives 0.12% (n = 360,000);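 active = inhibition above the campaign mean plus 3 SD, with each screening campaign given its own cutoff, cut at about 60% in these data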
GalR3 antag = blocks the human galanin receptor 3 | actives 0.44% (n = 360,000) | inhibition, % at 3 µM | HEK293 GalR3-CNG cAMP membrane potential fluorescence; galR3 body fused to GalR1 C-terminus | O60755;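 active = inhibition above the screen-wide average plus 3 SD, cut at about 13% in these data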;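 also: forskolin and galanin both at EC90 stimulate the cells; cAMP rise reported by CNG channel membrane potential dye signal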
COUP-TFII inh = NR2F2 (human) inhibition, primary screen; inhibition, % at 8.6 µM; HEK293T NGFI-A luciferase reporter, luminescence; P24468; actives 0.7% (n = 370,000);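 active = inhibition above a per-plate cutoff, mean inhibition of test wells between control levels plus 3 SD, cut at about 38% in these data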;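 also: cells cotransfected with COUP-TFII expression vector driving the NGFI-A reporter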
Target sequence (P24468 whole entry, looked up): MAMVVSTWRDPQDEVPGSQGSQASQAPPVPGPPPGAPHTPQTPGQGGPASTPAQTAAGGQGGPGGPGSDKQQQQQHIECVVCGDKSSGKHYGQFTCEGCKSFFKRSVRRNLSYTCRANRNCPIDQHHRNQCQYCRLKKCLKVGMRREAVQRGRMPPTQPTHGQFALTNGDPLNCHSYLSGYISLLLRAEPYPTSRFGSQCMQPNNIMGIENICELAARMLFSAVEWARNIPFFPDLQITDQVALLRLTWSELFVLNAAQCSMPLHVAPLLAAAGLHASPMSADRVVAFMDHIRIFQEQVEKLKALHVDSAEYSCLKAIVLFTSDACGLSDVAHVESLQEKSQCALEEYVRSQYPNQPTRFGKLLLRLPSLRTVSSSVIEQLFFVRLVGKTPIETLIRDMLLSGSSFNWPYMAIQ
Hits are given with their value; 0 = inactive; - = no result shown; ! = repeats disagree. This is a sample that favours compounds with a hit; in the whole collection about 1.1% have one here.

SMILES	LRH-1 inv ag	NCOA2 inhibitor	NCOA3 inh	NCOA1 inh	GalR3 antag	COUP-TFII inh
O=C(O)c1ccc(NCc2nc3cc4ccccc4cc3[nH]2)cc1	0	0	0	0	0	0
CCCC(=O)NC(c1ccc(C)cc1)c1ccc2cccnc2c1O (configuration not stated)	85	-	68	65	-	-
C=CCN=C1NN=C(c2cc(C)n(CC=C)c2C)CS1	0	57.8	70.3	71.2	0	76.5
Cc1ccc(-c2cc(-c3ccccc3)[nH]c(=S)c2C#N)cc1	0	0	0	0	0	0
O=C(COc1ccc(S(=O)(=O)NC2CCCCC2)cc1)N1CCN(c2cccc(Cl)c2)CC1	0	0	0	0	0	57
COCCCN1C(=O)[C@H](CC(=O)NCCCCc2ccccc2)[C@]2(C(=O)OC)CCCCC=C12	-	0	-	-	-	0
CC(=O)NC(c1cccc([N+](=O)[O-])c1)c1ccc2cccnc2c1O (configuration not stated)	83.1	0	0	0	0	0
N#Cc1c(N)[nH]c(=S)c(C#N)c1-c1ccccc1	0	0	0	0	51.3	0
CCOC(=O)[C@]12CCCC=C1N(CCCOC)C(=O)[C@@H]2CC(=O)NCc1cccc(C(F)(F)F)c1	-	0	-	-	-	0
CCC(=O)Nc1ccc(NC(=O)c2oc3ccccc3c2C)cc1	0	57.5	0	0	0	0
CCN(CC)c1ccc(/C=N/Nc2nc(C)cc(=O)[nH]2)c(O)c1	0	0	84	81	0	0
C=CC[n+]1ccc(/C=C2\C=Cc3cc(C)ccc3N2CC)c2ccccc21	86	-	73	0	-	-
C/C(=N\Nc1ncnc2sc(C)c(C)c12)c1ccccn1	0	0	80.7	0	0	0
C/C(=N\NC(=S)Nc1cccc(C)c1)c1ccccc1	0	0	0	0	0	0
CC(C)(C)OC(=O)CC[C@@H](C(=O)NCCCCCCCCCCC(=O)N1CCN(C(=O)OC(C)(C)C)CC1)n1cc(CCCCCNC(=O)OC(C)(C)C)nn1	0	0	0	0	0	0
COc1cccc(C(NC(C)=O)c2ccc3cccnc3c2O)c1 (configuration not stated)	76.4	0	0	0	0	0
C[n+]1c2cc(N)ccc2cc2ccc(N)cc21	74!	0	0	0	0	0
CC1Cc2cc(S(=O)(=O)N3CCN(c4ccc(Cl)cc4)CC3)ccc2N1C(=O)C1CC1 (configuration not stated)	0	0	0	0	0	0
CCc1ccc(-c2nc(CS(=O)CC(=O)NCc3ccccc3)c(C)o2)cc1 (configuration not stated)	0	55.0	0	0	0	0
COc1ccc2c(c1)CO[C@H]([C@H](O)COC(C)=O)[C@H]2/C=C/c1ccccc1	-	0	-	-	-	0
CN(C)CCNc1ccc(CO)c2sc3ccc(O)cc3c(=O)c12	0	0	0	79	0	0
O=C(/C=C/c1ccccc1)CC(O)(c1ccccc1)C(F)(F)F (configuration not stated)	0	0	71.7	0	0	0
COc1ccc(NC(=O)/C(Cl)=C(/Cl)S(=O)Cc2ccc(Cl)cc2)cn1 (configuration not stated)	0	64.5	0	0	34.9	66.3
N=c1c2c(-c3ccccc3)c(-c3ccccc3)n(Cc3ccco3)c2ncn1CCCO	0	0	0	0	0	0
CCCCCCCCN1CCS(=O)(=O)N(Cc2ccc(OC)cc2)C(C(=O)OC)C1 (configuration not stated)	-	0	-	-	-	0
SMILES	LRH-1 inv ag	NCOA2 inhibitor	NCOA3 inh	NCOA1 inh	GalR3 antag	COUP-TFII inh
O=[N+]([O-])c1cccc(OCCCN2CCC(C(O)(c3ccccc3)c3ccccc3)CC2)c1	-	0	-	-	-	0
O=C(Nc1ccccc1)Nc1nc2ncccn2c1-c1ccc(F)cc1	-	0	-	-	-	0
CC(=O)N1CCN(c2ccnc3cc(Cl)ccc23)CC1	0	0	0	0	0	0
O=C(NC1CCCCN(Cc2cccc(F)c2)C1=O)c1cccc(F)c1 (configuration not stated)	-	0	-	-	-	0
C=CCN1C(=O)[C@@H](CC(=O)NCC2CCCCC2)[C@]2(C(=O)OCC)CCCCC/C=C/12	-	0	-	-	-	0
O=C(Nc1nc(-c2ccc(S(=O)(=O)N3CCCC3)cc2)cs1)c1cccs1	0	0	0	0	0	54.7
CCOc1ccc(-n2c(SCC(=O)Nc3ccc(S(=O)(=O)Nc4cc(C)nc(C)n4)cc3)nnc2-c2cccc(C)c2)cc1	-	0	-	-	-	0
O=C(O)c1ccc(N/N=C/c2ccc3c(c2)OCO3)cc1	0	56.5	0	0	0	0
Cc1c(C)n(Cc2ccc(-c3ccccc3C(=O)O)cc2)c2ccc(C(=O)N[C@@H](C)c3ccc(Br)cc3)cc12	-	0	-	-	-	0
COc1ccc(CNc2ncc(-c3ccc(F)cc3)n2C)c2ccccc12	0	82.2	0	0	0	0
COc1ccccc1C(=O)Nc1nc(-c2ccc(S(=O)(=O)N3CCOCC3)cc2)cs1	82	74	89	85	94	72
COc1ccc(NC(=S)N/C(=N/CS(=O)(=O)c2ccccc2)c2ccccc2)cc1	0	0	0	0	0	0
CC(=NNC(=S)Nc1ccc(C)cc1)c1ccccn1	0	0	68	70	0	0
COC(C(=O)C(O)C(C)O)C1Cc2cc3cc(OC4CC(OC5CC(O)C(O)C(C)O5)C(O)C(C)O4)c(C)c(O)c3c(O)c2C(=O)C1OC1CC(OC2CC(OC3CC(O)C(OC)C(C)O3)C(O)C(C)O2)C(O)C(C)O1 (configuration not stated)	98	0	86	75	0	0
CCN(CC)c1ccc(C(NC(=O)C(C)C)c2ccc3cccnc3c2O)cc1 (configuration not stated)	96	0	0	0	0	0
CCN(CC)CCNc1ccc(C)c2sc3ccc(O)cc3c(=O)c12	0	0	64.1	62.5	0	0
Cc1ccc(N(Cc2cc(=O)[nH]c3ccccc23)C(=O)CCl)c(C)c1	0	69	0	0	0	0
N=c1c2c(-c3ccccc3)c(-c3ccccc3)n(Cc3ccco3)c2ncn1CCO	0	0	63	0	0	0
CC(=O)N(Cc1ccc(F)cc1)C1=C(NCc2ccccc2)C(=O)c2ccccc2C1=O	0	-	62.5	0	-	-
OCC1OC(n2cnc3c(NCc4ccccc4O)ncnc32)C(O)C1O (configuration not stated)	90	0	62	0	0	0
CCOc1ccc(CCNC(=O)c2cc(-c3ccccc3)c(N3CCOCC3)s2)cc1OC	-	0	-	-	-	0
Cc1cnc(NC(=O)CCCc2nc3ccccc3s2)s1	83.5	0	0	0	0	0
CC(=O)Nc1ccc(NC(=O)CSc2nnc(-c3ccco3)o2)cc1	0	0	0	0	0	0
CCC(=O)Nc1cccc(NC(=O)c2ccccc2Br)c1	0	0	0	0	0	0
COC(=O)[C@]12C[C@H](CC(=O)N3CCC(c4ccccc4)CC3)C(=O)N(Cc3ccco3)C1=C[C@H](COCc1ccccc1)O[C@@H]2C	-	0	-	-	-	0
CN(C)c1ccc(C=c2c3ccccc3n3c2c2ccccc2[n+]3C)cc1	73	0	0	0	0	51
COc1ccc(/C=C2\Sc3ccc(C(=O)NC4CC4)cc3N(C)C2=O)cc1OC	0	0	0	0	0	0
